# Assay results taken from the supplement of paper PMC9262897, “Low-cost anti-mycobacterial drug discovery using engineered E. coli” (Nature Communications, 2022).
# Counter-ions that a name gives are not always drawn. ± gives the standard deviation of the averaged measurements.
# Tests used:
# Assay in all cases: growth (OD600 after 10 h); higher = more growth (less inhibition)
# [1] = tested on: E. coli TESEC Alr+ wild-type control; details: compound 0.1 mM; raw OD600 reference: median of DMSO wells 0.241, cell-free background 0.041
# Description: (§1)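 TESEC Mtb Alr E. coli, or the Alr+ wild-type control, in 384-well plates with Prestwick library compounds at 0.1 mM and 1% DMSO, across arabinose induction levels of 1E3 to 1E7 nM. Growth is read as OD600 after 10 h at 37 °C in triplicate biological replicates.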
# E. coli TESEC Mtb Alr [2] = details: compound 0.1 mM
# Description: as §1
# E. coli TESEC Mtb Asd = details: compound 0.1 mM
# Description: (§2)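 TESEC E. coli strains in which the native enzyme is deleted and replaced by arabinose-inducible Mtb Asd, DapB, CysH or TrpD, each grown in its selective medium. Strains were screened against the Prestwick library at 0.1 mM and 1% DMSO in 384-well format at low and high arabinose induction. Growth is read as OD600 after 10 h in triplicate.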
# E. coli TESEC Mtb DapB = details: compound 0.1 mM
# Description: as §2
# E. coli TESEC Mtb Alr [3] = details: compound 0.1 mM; remark: listed apart in the source
# Description: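 TESEC Mtb Alr E. coli (ΔaraC ΔtolC ΔentC Δalr ΔdadX, arabinose-inducible Mtb Alr) or the Alr+ wild-type control strain, grown in defined M9-fructose medium without D-alanine in 96-well plates with Prestwick library compounds at 0.1 mM and 1% DMSO. Low Alr induction is 0.1 µM arabinose and high induction is 10 mM arabinose.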
# [4] = arabinose 1000 nM, raw OD600 reference: median of DMSO wells 0.294, cell-free background 0.041
# [5] = arabinose 10000 nM, raw OD600 reference: median of DMSO wells 0.264, cell-free background 0.041
# [6] = arabinose 100000 nM, raw OD600 reference: median of DMSO wells 0.201, cell-free background 0.041
# [7] = arabinose 1000000 nM, raw OD600 reference: median of DMSO wells 0.193, cell-free background 0.041
# [8] = arabinose 10000000 nM, raw OD600 reference: median of DMSO wells 0.146, cell-free background 0.041
# [9] = arabinose induction (level): High, raw OD600 reference: median of DMSO wells 0.331, cell-free background 0.041
# [10] = arabinose induction (level): Low, raw OD600 reference: median of DMSO wells 0.417, cell-free background 0.041
# [11] = arabinose induction (level): High, raw OD600 reference: median of DMSO wells […], cell-free background 0.041
# [12] = arabinose induction (level): Low, raw OD600 reference: median of DMSO wells 0.227, cell-free background 0.041
# [13] = arabinose 100 nM, raw OD600 reference: median of DMSO wells 0.413, cell-free background 0.052
# [14] = arabinose 10000000 nM, raw OD600 reference: median of DMSO wells […], cell-free background 0.052
Compound,growth [1],growth (E. coli TESEC Mtb Alr [2]; [4]),growth (E. coli TESEC Mtb Alr [2]; [5]),growth (E. coli TESEC Mtb Alr [2]; [6]),growth (E. coli TESEC Mtb Alr [2]; [7]),growth (E. coli TESEC Mtb Alr [2]; [8]),growth (E. coli TESEC Mtb Asd; [9]),growth (E. coli TESEC Mtb Asd; [10]),growth (E. coli TESEC Mtb DapB; [11]),growth (E. coli TESEC Mtb DapB; [12]),growth (E. coli TESEC Mtb Alr [3]; [13]),growth (E. coli TESEC Mtb Alr [3]; [14])
CCN(CC)C(=O)/C(C#N)=C/c1cc(O)c(O)c([N+](=O)[O-])c1 [Entacapone],0.0523 ± 0.00059,0.0552 ± 0.0036,0.0571 ± 0.00062,0.0534 ± 0.0015,0.0544 ± 0.00092,0.0482 ± 0.00026,0.142 ± 0.005,0.149 ± 0.029,0.138 ± 0.007,0.172 ± 0.0056,0.195 ± 0.011,0.0695 ± 0.0028
COC1=C(OC)C(=O)C(CCCCCCCCCCO)=C(C)C1=O [Idebenone],0.0426 ± 0.0005,0.0428 ± 0.0023,0.0413 ± 0.00026,0.0466 ± 0.0041,0.04233 ± 0.0004,0.0482 ± 0.0015,0.0516 ± 0.0016,0.0501 ± 0.0007,0.0884 ± 0.057,0.066 ± 0.0091,0.139 ± 0.087,0.0513 ± 0.001
CN1[C@@H]2CC[C@H]1C[C@@H](OC(=O)c1c[nH]c3ccccc13)C2 [Tropisetron HCl],0.224 ± 0.0054,0.294 ± 0.0064,0.273 ± 0.0034,0.216 ± 0.036,0.177 ± 0.0038,0.158 ± 0.0026,0.305 ± 0.044,0.319 ± 0.034,0.219 ± 0.02,0.264 ± 0.05,0.402 ± 0.012,0.359 ± 0.0044
COc1ccc(CN(CCN(C)C)c2ccccn2)cc1 [Pyrilamine maleate],0.2136 ± 0.002,0.269 ± 0.018,0.263 ± 0.0074,0.179 ± 0.008,0.154 ± 0.0054,0.135 ± 0.0052,0.206 ± 0.052,0.426 ± 0.034,0.188 ± 0.017,0.211 ± 0.029,0.3958 ± 0.0033,0.321 ± 0.015
CC(C)(Oc1ccc(C2CC2(Cl)Cl)cc1)C(=O)O (stereo unspecified) [Ciprofibrate],0.205 ± 0.046,0.263 ± 0.0056,0.273 ± 0.0078,0.154 ± 0.004,0.187 ± 0.016,0.123 ± 0.0026,0.26 ± 0.032,0.303 ± 0.051,0.203 ± 0.018,0.207 ± 0.012,0.43 ± 0.0055,0.312 ± 0.016
Clc1cc(Cl)c(OCC#CI)cc1Cl [Haloprogin],0.128 ± 0.027,0.249 ± 0.015,0.197 ± 0.0027,0.216 ± 0.004,0.137 ± 0.0043,0.168 ± 0.0052,0.242 ± 0.037,0.276 ± 0.095,0.245 ± 0.04,0.259 ± 0.018,0.386 ± 0.027,0.104 ± 0.0032
Cn1c(=O)c2c(ncn2CC2OCCO2)n(C)c1=O [Doxofylline],0.248 ± 0.0076,0.302 ± 0.015,0.259 ± 0.01,0.197 ± 0.017,0.179 ± 0.011,0.158 ± 0.0092,0.476 ± 0.018,0.469 ± 0.035,0.1957 ± 0.00055,0.238 ± 0.0011,0.408 ± 0.0051,0.334 ± 0.01
C[N+](C)(C)CCOC(N)=O [Carbachol],0.251 ± 0.0053,0.309 ± 0.014,0.284 ± 0.02,0.177 ± 0.0065,0.186 ± 0.006,0.164 ± 0.0027,0.475 ± 0.0086,0.438 ± 0.051,0.194 ± 0.0084,0.26 ± 0.028,0.409 ± 0.023,0.364 ± 0.014
CCC(C)(C)C(=O)O[C@H]1C[C@@H](C)C=C2C=C[C@H](C)[C@H](CC[C@@H]3C[C@@H](O)CC(=O)O3)[C@H]21 [Simvastatin],0.198 ± 0.017,0.201 ± 0.015,0.161 ± 0.0024,0.113 ± 0.0033,0.053 ± 0.0021,0.0742 ± 0.004,0.0906 ± 0.015,0.197 ± 0.023,0.161 ± 0.021,0.175 ± 0.0069,0.392 ± 0.014,0.0705 ± 0.023
CCCC(=O)Nc1ncnc2c1ncn2[C@@H]1O[C@@H]2COP(=O)(O)O[C@H]2[C@H]1OC(=O)CCC [Bucladesine sodium salt],0.25 ± 0.0053,0.31 ± 0.019,0.275 ± 0.0043,0.206 ± 0.015,0.189 ± 0.0065,0.138 ± 0.012,0.355 ± 0.06,0.47 ± 0.008,0.2 ± 0.016,0.218 ± 0.014,0.405 ± 0.011,0.362 ± 0.013
CN[C@H]1CC[C@@H](c2ccc(Cl)c(Cl)c2)c2ccccc21 [Sertraline],0.0407 ± 0.00036,0.0417 ± 0.0013,0.0403 ± 0.0019,0.0432 ± 0.0016,0.0393 ± 0.0007,0.0414 ± 0.00047,0.0545 ± 0.0057,0.0508 ± 0.0037,0.0504 ± 0.00093,0.0522 ± 0.0014,0.392 ± 0.036,0.0517 ± 0.00092
Clc1ccc(Nc2nnc(Cc3ccncc3)c3ccccc23)cc1 [Vatalanib],0.104 ± 0.031,0.0967 ± 0.038,0.0476 ± 0.003,0.0763 ± 0.0031,0.0489 ± 0.0002,0.0787 ± 0.0014,0.112 ± 0.017,0.0893 ± 0.021,0.203 ± 0.081,0.15 ± 0.015,0.303 ± 0.17,0.0605 ± 0.0043
CCCOc1ccccc1-c1nc2[nH]nnc2c(=O)[nH]1 [Zaprinast],0.205 ± 0.0049,0.229 ± 0.0072,0.257 ± 0.0057,0.162 ± 0.016,0.173 ± 0.0024,0.138 ± 0.0042,0.268 ± 0.029,0.313 ± 0.046,0.191 ± 0.0075,0.199 ± 0.024,0.396 ± 0.0084,0.289 ± 0.0088
